# Measured values from the supplement of paper PMC8975748.
# Counter-ions that a name gives are not always drawn. ± gives the standard deviation of the averaged measurements.
# Columns and labels:
# [1] = system: Saccharomyces cerevisiae BY4741 SeMeCo community; test: mean cell size (pixel area) (pixels); higher = larger cells; conditions: 10 µM; 24 h; SM minimal medium
# Summary of the method: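 For 24 h, 70 µl of yeast culture diluted to OD600 = 0.3 from an overnight preculture at OD600 = 1.0 was kept in SM medium in 384-well plates acoustically predosed with drug, final 10 µM. The strain was Saccharomyces cerevisiae BY4741 forming a fluorescent community of four plasmids, each complementing one auxotrophy and carrying a fluorescent marker. Automated confocal microscopy of paraformaldehyde-fixed cells, analysed in Harmony, provided mean cell pixel area per well, which was averaged over 3 replicates. Same SeMeCo high-content imaging drug screen: Selleck FDA-approved drugs at 10 µM, 24 h in SM medium, 384-well plates, 3 replicates.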
# [2] = system: Saccharomyces cerevisiae BY4741 SeMeCo community; test: z-score of subpopulation abundance vs DMSO median, subpopulation auxotrophic for M; higher = larger share of this subpopulation than in DMSO controls; conditions: 10 µM; 24 h; SM minimal medium; subpopulation (auxotrophy): M
# Summary of the method: (§1)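 Cells of a Saccharomyces cerevisiae BY4741 community, carrying four plasmids that each restored one auxotrophy and encoded a distinct fluorescent protein, were pre-grown overnight to OD600 1.0 and diluted to 0.3. A 70 µl volume was added to 384-well plates acoustically predosed with library drugs (10 µM final) and grown 24 h in minimal SM medium. After paraformaldehyde fixation, automated confocal microscopy was used, with single-auxotroph fluorescent strains for thresholds and autofluorescence correction. The abundance of each subpopulation was scored as a z-score against the vehicle-well median.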
# [3] = system: Saccharomyces cerevisiae BY4741 SeMeCo community; test: z-score of subpopulation abundance vs DMSO median, subpopulation auxotrophic for L; higher = larger share of this subpopulation than in DMSO controls; conditions: 10 µM; 24 h; SM minimal medium; subpopulation (auxotrophy): L
# Summary of the method: as §1
# [4] = system: Saccharomyces cerevisiae BY4741 SeMeCo community; test: z-score of subpopulation abundance vs DMSO median, subpopulation auxotrophic for U; higher = larger share of this subpopulation than in DMSO controls; conditions: 10 µM; 24 h; SM minimal medium; subpopulation (auxotrophy): U
# Summary of the method: as §1
# [5] = system: Saccharomyces cerevisiae BY4741 SeMeCo community; test: z-score of subpopulation abundance vs DMSO median, subpopulation auxotrophic for H; higher = larger share of this subpopulation than in DMSO controls; conditions: 10 µM; 24 h; SM minimal medium; subpopulation (auxotrophy): H
# Summary of the method: as §1
# [6] = system: Saccharomyces cerevisiae BY4741 SeMeCo community; test: z-score of subpopulation abundance vs DMSO median, subpopulation auxotrophic for LU; higher = larger share of this subpopulation than in DMSO controls; conditions: 10 µM; 24 h; SM minimal medium; subpopulation (auxotrophy): LU
# Summary of the method: as §1
# [7] = system: Saccharomyces cerevisiae BY4741 SeMeCo community; test: z-score of subpopulation abundance vs DMSO median, subpopulation auxotrophic for LM; higher = larger share of this subpopulation than in DMSO controls; conditions: 10 µM; 24 h; SM minimal medium; subpopulation (auxotrophy): LM
# Summary of the method: as §1
# [8] = system: Saccharomyces cerevisiae BY4741 SeMeCo community; test: z-score of subpopulation abundance vs DMSO median, subpopulation auxotrophic for HM; higher = larger share of this subpopulation than in DMSO controls; conditions: 10 µM; 24 h; SM minimal medium; subpopulation (auxotrophy): HM
# Summary of the method: as §1
# [9] = system: Saccharomyces cerevisiae BY4741 SeMeCo community; test: z-score of subpopulation abundance vs DMSO median, subpopulation auxotrophic for HU; higher = larger share of this subpopulation than in DMSO controls; conditions: 10 µM; 24 h; SM minimal medium; subpopulation (auxotrophy): HU
# Summary of the method: as §1
# [10] = system: Saccharomyces cerevisiae BY4741 SeMeCo community; test: z-score of subpopulation abundance vs DMSO median, subpopulation auxotrophic for UM; higher = larger share of this subpopulation than in DMSO controls; conditions: 10 µM; 24 h; SM minimal medium; subpopulation (auxotrophy): UM
# Summary of the method: as §1
# [11] = system: Saccharomyces cerevisiae BY4741 SeMeCo community; test: z-score of subpopulation abundance vs DMSO median, subpopulation auxotrophic for HL; higher = larger share of this subpopulation than in DMSO controls; conditions: 10 µM; 24 h; SM minimal medium; subpopulation (auxotrophy): HL
# Summary of the method: as §1
# [12] = system: Saccharomyces cerevisiae BY4741 SeMeCo community; test: z-score of subpopulation abundance vs DMSO median, subpopulation auxotrophic for HLU; higher = larger share of this subpopulation than in DMSO controls; conditions: 10 µM; 24 h; SM minimal medium; subpopulation (auxotrophy): HLU
# Summary of the method: as §1
# [13] = system: Saccharomyces cerevisiae BY4741 SeMeCo community; test: z-score of subpopulation abundance vs DMSO median, subpopulation auxotrophic for HLM; higher = larger share of this subpopulation than in DMSO controls; conditions: 10 µM; 24 h; SM minimal medium; subpopulation (auxotrophy): HLM
# Summary of the method: as §1
# [14] = system: Saccharomyces cerevisiae BY4741 SeMeCo community; test: z-score of subpopulation abundance vs DMSO median, subpopulation auxotrophic for HUM; higher = larger share of this subpopulation than in DMSO controls; conditions: 10 µM; 24 h; SM minimal medium; subpopulation (auxotrophy): HUM
# Summary of the method: as §1
# [15] = system: Saccharomyces cerevisiae BY4741 SeMeCo community; test: z-score of prototroph abundance vs DMSO median; higher = larger share of this subpopulation than in DMSO controls; conditions: 10 µM; 24 h; SM minimal medium; subpopulation (auxotrophy): Prototroph
# Summary of the method: as §1
# [16] = system: Saccharomyces cerevisiae BY4741 SeMeCo community; test: z-score of subpopulation abundance vs DMSO median, subpopulation auxotrophic for LUM; higher = larger share of this subpopulation than in DMSO controls; conditions: 10 µM; 24 h; SM minimal medium; subpopulation (auxotrophy): LUM
# Summary of the method: as §1
# [17] = system: Saccharomyces cerevisiae BY4741 SeMeCo community; test: z-score of subpopulation abundance vs DMSO median, subpopulation auxotrophic for HLUM; higher = larger share of this subpopulation than in DMSO controls; conditions: 10 µM; 24 h; SM minimal medium; subpopulation (auxotrophy): HLUM
# Summary of the method: as §1
SMILES,mean cell size [1],z-score of subpopulation abundance [2],z-score of subpopulation abundance [3],z-score of subpopulation abundance [4],z-score of subpopulation abundance [5],z-score of subpopulation abundance [6],z-score of subpopulation abundance [7],z-score of subpopulation abundance [8],z-score of subpopulation abundance [9],z-score of subpopulation abundance [10],z-score of subpopulation abundance [11],z-score of subpopulation abundance [12],z-score of subpopulation abundance [13],z-score of subpopulation abundance [14],z-score of prototroph abundance [15],z-score of subpopulation abundance [16],z-score of subpopulation abundance [17]
CCOc1cc(N)c(Cl)cc1C(=O)NCC1CN(Cc2ccc(F)cc2)CCO1 (stereo not drawn) [Mosapride Citrate],12.5 ± 0.12,0.17,0.92,0.31,-0.34,0.9,-0.05,0.32,0.11,0.37,0.35,0.02,0.62,0.97,,,
OC1(c2ccc(Cl)c(C(F)(F)F)c2)CCN(CCCC(c2ccc(F)cc2)c2ccc(F)cc2)CC1 [Penfluridol],11.65 ± 0.089,1.3,0.81,-0.01,0.09,0.13,2.64,0.4,,2.69,0.46,0.93,0.92,0.44,,,
CC(C)[C@H]1CC[C@H](C(=O)N[C@H](Cc2ccccc2)C(=O)O)CC1 [Nateglinide],12.5 ± 0.12,1.18,0.26,-0.59,0.66,0,0.32,0.65,0.06,,-0.02,-0.32,0.89,-0.11,-0.85,1.15,
CN[C@@H]1[C@H](O[C@H]2[C@H](O[C@H]3[C@H](O)[C@@H](O)[C@H](NC(=N)N)[C@@H](O)[C@@H]3NC(=N)N)O[C@@H](C)[C@]2(O)CO)O[C@@H](CO)[C@H](O)[C@H]1O [Dihydrostreptomycin sulfate],12.2 ± 0.26,-0.56,0.01,0.78,-0.62,-0.74,-0.32,,-0.87,-0.47,-0.83,-1,0.47,-0.82,0.5,-0.71,0.3
Cc1cc(NS(=O)(=O)c2ccc(N)cc2)no1 [Sulfamethoxazole sodium],12.3 ± 0.35,0.79,-0.95,0.7,-0.82,0.09,-1.48,-0.51,0.96,1.33,-1.13,-1.18,-0.73,1.03,-0.28,-0.34,
CN1C2CCC1CC(OC(=O)C(O)c1ccccc1)C2 (stereo not drawn) [Homatropine Bromide],12.31 ± 0.032,-0.4,-0.11,1.49,,0.66,-0.11,-1.06,0.61,0.94,,-0.08,-0.76,0,-0.38,0.09,
O=C1[C@@H]2[C@H]3CC[C@H](C3)[C@@H]2C(=O)N1C[C@@H]1CCCC[C@H]1CN1CCN(c2nsc3ccccc23)CC1 [lurasidone],12.19 ± 0.019,-0.62,0.42,-1.4,0.55,-0.67,0.39,,-0.35,-1.38,0.22,-0.09,-0.11,-0.45,0.9,-0.46,-0.82
CC[N+](CC)(CC)CC [Tetraethylammonium bromide],12.27 ± 0.094,0.89,-0.06,1.19,,1.18,0.41,0.22,-0.09,,-0.73,0.38,-0.06,-0.37,-0.64,0.28,
COC(=O)C1=C(C)NC(C)=C(C(=O)OC(C)C)C1c1cccc2nonc12 (stereo not drawn) [Isradipine],12.49 ± 0.11,-0.1,-0.22,0.74,-0.09,0.62,-1.09,,0.75,1.06,-0.52,0.04,-0.7,0.44,-0.42,-0.39,0.04
O=C(CCCN1CCN(c2ccccn2)CC1)c1ccc(F)cc1 [Azaperone],12.29 ± 0.072,0,0.29,0.07,-0.28,0.24,0.61,-0.63,0.16,0.85,-0.42,-0.03,-0.5,1.31,-0.1,,
CCOC(=O)C1=C(C)NC(C)=C(C(=O)OC)C1c1cccc(Cl)c1Cl (stereo not drawn) [Felodipine],12.57 ± 0.072,3.86,1.68,-6.72,3.29,-6.85,4.88,,-6.8,-7.8,4.71,-3.41,8.73,-5.68,2.53,-4.09,-1.13
CCn1cc(C(=O)O)c(=O)c2cnc(N3CCNCC3)nc21 [Pipemidic acid],12 ± 0.14,0.72,-0.32,0.77,-1.07,0.45,0.15,0.81,-0.06,0.86,0.01,-0.49,-0.37,0.55,-0.62,0.73,
Cc1c(OCC(F)(F)F)ccnc1C[S+]([O-])c1nc2ccccc2[nH]1 (stereo not drawn) [Lansoprazole],12.5 ± 0.14,-0.85,1.12,-0.71,1.84,-0.54,1.16,,0.54,-1.1,2.01,0.76,0.03,-0.3,-0.04,1.02,1.37
Cc1cc(=O)n(-c2ccccc2)n1C [Antipyrine],12.6 ± 0.13,0.62,-0.59,-0.44,-1.04,-0.69,-0.72,,-0.64,-1.23,-0.85,-0.53,-0.18,-0.77,0.87,0.02,-0.47
